This passage reports growth results from PubChem BioAssay (NCI).

About 83,000 compounds went through this panel and 20% of them were active in at least one assay; those are over-represented in the sample as a whole.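 Assay: single dose, 48 h. Readout: percent growth (0 = no net growth; negative = cell death). Active: <10.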 Values without a mark were called inactive. The source made the active and inactive calls.

Holding throughout (assay): NCI-60 one-dose screen, 48 h (100 = growth as untreated, 0 = no growth, -100 = all killed)
What all share (details): 10 µM unless noted

Test [1] relates to HCT-15 colon.
Test [2] relates to HT29 colon.
In test [3] the test system is SNB-75 CNS.
Test [4] concerns SNB-19 CNS.
For test [5], the system named is U251 CNS.
Test [6] relates to PC-3 prostate.
The test system of test [7] is SK-MEL-5 melanoma.
Test [8] concerns UACC-62 melanoma.
Test [9] concerns SK-MEL-28 melanoma.

As for `Cn1cc(-c2nc(-c3cn(C)c4ncccc34)cs2)c2cc(F)ccc21`, the growth in test [1] was 21.3%; in test [2] it was 8.87% (active); in [3], 29.1%; in test [4], 46.4%; in test [5] it was 31.8%; in [6], 47.1%. For the same compound, the growth in [7] is 24.7%; in test [8], 41.7%; in [9], 50.9%.

Regarding `CC(C)(C)n1cc(-c2ccnc(NCCCNS(=O)(=O)c3ccc(Cl)cc3)c2)c(-c2cccc(F)c2)n1`, the growth was 9.66% (active) in test [1]; 27.6% in [2]; 76.5% in test [3]; 80% in [4]; 61.7% in test [5]; 49.7% in test [6]. Further, the growth in [7] was 70.7%; in test [8], 84.6%; in test [9], 89.4%.

`O=[N+]([O-])c1ccc(/C=N\Nc2ccccc2)cc1`: the growth was 65.5% in test [1]; 96.8% in [2]; 81.8% in test [3]; 104% in test [4]; 72% in test [5]; 69% in test [6]. Moreover, the growth in [7] is 98.1%; in test [8], 3.85% (active); in test [9], 97.5%.

For the compound `N#C/C(=C\c1ccc(-c2ccc(F)cc2)o1)c1nc(-c2ccco2)cs1`, the growth in test [1] is 84.5%; in [2], 98.7%; in [3] it was 88.9%; in test [4], 101%; in test [5], 97.3%; in test [6], 93.3%. The growth in [7] was 92.8%; in test [8], 87.1%; in test [9], 114%.

Take `CC(C)/C=C/CC[C@](C)(O)[C@H]1CC[C@]2(C)[C@@H]1CC[C@@H]1[C@@]3(C)C/C(=C/c4cccc(C(F)(F)F)c4)C(=O)C(C)(C)[C@@H]3CC[C@]12C`: the growth in test [1] is 90.6%; in test [2], 97.3%; in [3], 62.8%; in test [4], 92.2%; in test [5], 92.6%; in [6], 79.5%. Further, the growth in [7] was 97.6%; in test [8], 81.8%; in [9] it was 105%.

Regarding `Cc1cccc2c1NC(=O)[C@@]21[C@H](C(=O)c2ccccc2)[C@]2(C(=O)Nc3ccccc32)[C@H]2CCCN21`, the growth in test [1] was 9.8% [100 µM] (active); in [2], 3.18% [100 µM] (active); in test [3] it was -25.4% [100 µM] (active); in [4], -5.94% [100 µM] (active); in test [5] it was 1.7% [100 µM] (active); in test [6], 21.7% [100 µM]. Also, the growth in [7] was 31% [100 µM]; in [8], 22.5% [100 µM]; in test [9], 46.4% [100 µM].

As to `CN1CCN(c2nc(-c3csc(-c4cccs4)n3)cc3ccccc23)CC1`, the growth in [1] was 7.33% (active); in test [2], -27.3% (active); in test [3] it was 54.5%; in test [4] it was 66.1%; in test [5] it was 28.8%; in [6], 39.8%. The growth in [7] was 43.7%; in [8], 33.6%; in [9], 68.9%.

On to `C[C@@H](Oc1ccc(C(=O)NS(=O)(=O)C(C)(C)C)cc1C(F)(F)F)c1ccc(Oc2ccccc2)cn1`, for which the growth in [1] was 23.8%; in test [2] it was 34.6%; in test [3] it was -9.43% (active); in test [4] it was 20%; in test [5], 25.6%; in test [6], 47.5%. Also, the growth is 23.2% in [7], 18% in test [8] and 47.1% in test [9].

Take `COC1=C(Br)C(=O)C(OC)=C(Br)C1=O`: the growth was 96.1% in test [1]; 106% in test [2]; 103% in test [3]; 95.8% in test [4]; 104% in test [5]; 107% in [6]. In addition, the growth was 99.4% in test [7], 91.2% in test [8] and 117% in test [9].

`Fc1cccc(-c2[nH]nc3nc(Nc4cccnc4)sc23)c1`: the growth in [1] was 37.1%; in [2] it was 14.5%; in test [3], 47.5%; in test [4], 40.2%; in [5] it was 38.6%; in test [6], 33.1%. Besides, the values for the growth in test [7], in [8] and in test [9] were 33%, 57.2% and 68.6%, respectively.

Regarding `O=C1c2cccc3cccc(c23)C(=O)N1CC#Cc1ccc2c3c(cccc13)C(=O)N(CCO)C2=O`, the growth was 82.1% in test [1]; 96.5% in [2]; 69.9% in [3]; 96.3% in test [4]; 93.1% in test [5]; 84.8% in test [6]. The growth in test [7] is 90.8%; in [8], 93.1%; in test [9], 112%.

With `COc1cc2c(cc1OC)C(=O)/C(=C/c1cc(-c3ccc4c(c3)OCO4)n[nH]1)C2`, the growth is -39.9% (active) in test [1]; -29.5% (active) in test [2]; -4.64% (active) in test [3]; 9.31% (active) in test [4]; -75.5% (active) in test [5]; -65.7% (active) in test [6]. Besides, the growth was 48.4% in test [7], 25.8% in [8] and 0.563% (active) in [9].

In the case of `Cn1cc(-c2csc(-c3cn(C(=O)OC(C)(C)C)c4ccc(Br)cc34)n2)c2cccnc21`, the growth in test [1] was 93.4%; in [2] it was 93.4%; in test [3] it was 78.9%; in [4], 93.2%; in [5], 87.4%; in [6], 87.5%. Besides, the growth in test [7] is 97%; in test [8] it was 91%; in test [9], 108%.

Turning to `O=C1CN(c2ccccc2)C(=O)C1C(=O)Nc1ccc(Cl)c(Cl)c1` (stereo unspecified), the growth in test [1] was 27.9% [100 µM]; in test [2], 3.98% [100 µM] (active); in [3], 6.38% [100 µM] (active); in test [4] it was 3.37% [100 µM] (active); in test [5], -7.08% [100 µM] (active); in test [6], 27.1% [100 µM]. The growth in test [7] was -6.23% [100 µM] (active); in test [8], -3.41% [100 µM] (active); in test [9] it was 33.4% [100 µM].
